Screening data deposited in PubChem BioAssay by The Scripps Research Institute Molecular Screening Center.
Shown are actives, neighbours in structure and some others; about 3.5% of the full set was active somewhere.
TEAD-YAP block: TEAD-YAP interaction inhibition; AID 1259422; 1.4% of 640,000 active; HEK-TIYL cells, TEAD-Gal4/YAP UAS-luciferase luminescence; inhibition, % at 9.12 µM; in the data active means inhibition above about 32%;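 further: 0% = median of test compound wells and 100% = reference inhibitor wells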
GPR151 ag: human GPR151 activation; Q8TDV0; PathHunter beta-arrestin GPR151 cells, luminescence; activation, % at 11.2 µM; 1% of 650,000 active; in the data active means activation above about 4.9%;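 further: 0% = median of compound wells and 100% = cells with positive control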
FBW7 activator: human FBW7 E3 ligase activation, primary screen. Q969H0. AlphaScreen FBW7–phospho-cyclin E peptide binding, activator screen. normalized activity (activation), % at 26.1 µM. 0.13% of 650,000 active. AID 1259310; in the data active means normalized activity above about 1.9%;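 further: purified mutant Fbw7 with reduced substrate affinity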
MITF inh: inhibitors of human MITF; O75030; AlphaScreen MITF homodimerization, bead proximity signal; inhibition, % at 2.6 µM; 0.91% of 650,000 active; AID 1259374; in the data active means inhibition above about 50%;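 further: 0% = vehicle wells with protein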
Active calls of the source: *.

SMILES	TEAD-YAP block	GPR151 ag	FBW7 activator	MITF inh
c1ccc(-n2cccn2)c(Nc2ccnc(Nc3ccc(N4CCOCC4)cc3)c2)c1	40.3*	2.9	-0.4	5.8
Cc1cc(C(=O)N/N=C(\CCC(=O)O)c2cccs2)c2ccccc2n1	51.3*	-0.3	0.3	11.5
N#C/C(=C/c1ccccc1O)C(=O)Nc1ccc(O)cc1	70.5*	-7.4	0.1	3.4
COc1ccccc1N1CCN(c2ncnc3c2cnn3-c2ccc(C)cc2C)CC1	58.5*	-0.1	-0.2	5.0
O=C1[C@@H]2C[C@H](NCc3sc4ccccc4c3Cl)CN2C(=O)[C@@H]2CCCN12	38.6*	-1.9	0.0	2.4
COc1ccc(-n2nc3c(c2NC(=O)c2cc([N+](=O)[O-])ccc2Cl)CS(=O)(=O)C3)cc1	72.6*	-0.9	0.0	9.3
Nc1nccc(-c2ccc3nc(C4COc5ccc(C(=O)NCc6ccccc6)cc5C4)[nH]c3c2)n1 (centres undefined)	-4.8	-2.1	-0.1	3.8
CCn1c2ccccc2c2cc(CN3CCN(Cc4ccc5c(c4)c4ccccc4n5CC)CC3)ccc21	0.5	-0.3	0.0	7.7
CCc1ccc(-n2c(=S)sc3c(=O)n(-c4ccc(F)cc4)c(SCC(=O)NCCc4ccccc4)nc32)cc1	18.9	-0.1	0.2	16.6
CCCNC(=O)c1cnc(Nc2nccc3ccccc23)s1	-51.0	-0.7	0.1	-0.7
COc1cc([N+](=O)[O-])ccc1NC(=O)Nc1ccc(C(F)(F)F)cc1	1.7	-1.7	-0.1	-1.7
COc1cc(OC)cc(C(=O)N2N=C(C)CC2(O)C(F)(F)F)c1 (centres undefined)	50.0*	-1.2	-0.1	-13.9
O=C(CN1CCN(C/C=C/c2ccccc2)CC1)NCCCc1ccccc1	1.2	-0.9	0.0	0.6
CC(C)[C@@H](CO)Nc1ccnc2c(-c3ccccc3F)cnn12	55.6*	2.6	0.1	10.1
c1cc(Cn2cncn2)cc(Nc2nccc(-c3cncc(N4CCOCC4)c3)n2)c1	92.2*	0.3	0.8	14.3
O=C(Nc1ccc2c(c1)OCCO2)c1ccc2ccccc2c1	87.1*	-7.2	0.4	6.5
CCCCC(=O)NC(c1ccc([N+](=O)[O-])cc1)c1ccc2cccnc2c1O (centres undefined)	27.9	1.1	-1.9	30.8
NCCCC[C@@H]1NC(=O)[C@@H]2C[C@H](NCc3sc4ccccc4c3Cl)CN2C1=O	33.5*	-0.6	0.0	5.2
Oc1c(C(c2cccnc2)N2CCOCC2)cc(Cl)c2cccnc12 (centres undefined)	16.9	-0.3	-0.3	42.0
Cc1cccc(CNCCC2CCC(=O)N2Cc2cc(F)ccc2C)c1 (centres undefined)	6.0	-0.5	1.1	3.5
CCCC(=O)NC(c1ccc(O)c(OCC)c1)c1cc([N+](=O)[O-])c2cccnc2c1O (centres undefined)	14.7	-0.3	-0.2	40.7
CC1CCc2nc(NC(=O)c3ccco3)sc2C1 (centres undefined)	73.9*	-6.5	0.1	-4.3
CCCCNC(=O)c1n[nH]c(=O)c2ccccc12	-15.7	-0.1	0.3	14.8
CC(C)(C)N=c1scc(-c2ccccc2)n1Cc1ccccc1	-3.9	1.3	-0.1	20.4
CCOc1cc(/C=C2/SC(=Nc3cccc(C(=O)O)c3)NC2=O)ccc1OC	7.2	0.0	0.2	26.6
SMILES	TEAD-YAP block	GPR151 ag	FBW7 activator	MITF inh
COc1ccc(OC)c(CN2CCOCC2)c1	2.6	-0.6	-0.1	1.2
O=C(Nc1ccc(S(=O)(=O)N2CCCC2)cc1)C(=O)NC1CCCc2ccccc21 (centres undefined)	7.5	0.1	0.0	6.9
COc1ccc(-c2nc3ccccc3s2)cc1OC(C)=O	58.0*	-3.2	0.8	19.8
CC(C)[C@@H](Cn1nc(-c2ccc(F)c(F)c2)ccc1=O)NC(=O)c1ccco1	5.8	1.4	0.0	5.4
O=C1c2ccccc2-c2onc3c(N4CCCCC4)cc(Nc4ccc5c(c4)OCCO5)c1c23	13.1	0.4	-0.4	29.2
COc1ccc(N2C(=O)c3ccccc3NC2c2ccc(-c3ccc([N+](=O)[O-])cc3)o2)cc1 (centres undefined)	41.4*	-0.4	0.0	-3.7
Cc1cccc(Nc2ncccc2C(=O)N2CCCC2)c1	2.1	1.1	0.0	18.2
Oc1c(C(Nc2ccccn2)c2cccnc2)cc(Cl)c2cccnc12 (centres undefined)	57.5*	0.2	-0.2	84.8*
Cc1c(Cl)cccc1NC(=O)CSc1nnc(C(C)(C)C)n1N	7.8	0.4	0.0	5.2
